# Sampled rows, rich in hits. Any-hit rate of the full collection: about 1.4%.
# Mtb MenB inh – M. tuberculosis MenB inhibitors, primary screen, biochemical, absorbance; 1,4-dihydroxy-2-naphthoyl-CoA synthase (Mycobacterium tuberculosis (strain ATCC 25618 / …; MenB enzyme assay, absorbance read-out; inhibition, % (test concentration not listed); 0.43% of 100,000 active; AID 540299, 2011; in the data active = inhibition above about 21%, passing the limit was not always enough
# Polio RdRp inh – poliovirus RdRp elongation inhibitors, primary screen, biochemical, fluorescence polarization, total intensity; Genome polyprotein (Poliovirus type 1 (strain Mahoney)), P03300; poliovirus polymerase elongation; hits give low values; % elongation, % (compound at 16.7 µg/mL); 0.66% of 150,000 active; in the data active = % elongation below about 90%
# Target sequence (P03300 1749-2209 limits assumed): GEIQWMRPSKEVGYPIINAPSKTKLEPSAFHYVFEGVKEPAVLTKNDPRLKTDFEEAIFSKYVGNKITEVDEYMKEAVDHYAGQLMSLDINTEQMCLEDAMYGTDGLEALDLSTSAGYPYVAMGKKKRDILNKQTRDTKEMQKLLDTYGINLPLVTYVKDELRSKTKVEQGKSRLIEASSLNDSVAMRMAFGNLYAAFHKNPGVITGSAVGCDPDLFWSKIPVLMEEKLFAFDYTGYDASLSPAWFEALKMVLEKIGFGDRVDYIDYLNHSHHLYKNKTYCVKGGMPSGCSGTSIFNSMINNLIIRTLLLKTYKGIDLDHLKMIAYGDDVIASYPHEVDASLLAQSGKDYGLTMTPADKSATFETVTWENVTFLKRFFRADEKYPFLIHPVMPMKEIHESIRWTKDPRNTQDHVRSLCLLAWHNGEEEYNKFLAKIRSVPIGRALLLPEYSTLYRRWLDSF
# MbtI inh – MbtI salicylate synthase inhibitors, primary screen, biochemical, fluorescence intensity; P9WFX0; purified MbtI enzyme, fluorescence intensity read-out; inhibition, % (concentration not given with the values); 0.89% of 100,000 active; AID 493033, 2011; in the data active = inhibition mostly above about 56%, no sharp cut-off; inactive = mostly below about 77%
# Active calls of the source: *; · = no result given.
SMILES,Mtb MenB inh,Polio RdRp inh,MbtI inh
CNc1ccccc1C(C)(C)c1cc(-c2cccs2)n[nH]1,·,99.0,-11.3
CCN(CC)P1(=S)N(c2ccccc2)N=C2C=C(C)c3ccccc3N21 (centres undefined),-62.8,68.0*,91.0
OCCOc1c(Cl)cc(Cl)c2cccnc12,-63.0,99.0,·
N=C(N)SCP(=O)(c1ccccc1)c1ccccc1,49.0*,99.0,21.2
CC1=C(C)C(=O)C(N2CCOCC2)=CC1=O,-27.8,95.0,0.0
Cc1ccc(-n2c(N)c(C(N)=O)sc2=S)cc1C,-11.8,98.0,94.0*
CCN(CC)C(=O)c1sc(NC(=S)N(C)Cc2cn(CC)nc2C)c(C(=O)OC)c1C,-9.8,100.0,10.9
CCN(CC)C(N)=S,-18.9,106.0,1.1
O=C(CCSC1=NCCS1)Nc1ccccc1Cl,-32.8,102.0,-29.9
O=C(NCCc1nc2ccccc2[nH]1)c1cccs1,-12.1,99.0,·
CCc1ccc(N2C(=O)CC(Sc3ccccc3N)C2=O)cc1 (centres undefined),-3.6,98.0,-1.1
CC1Cc2ccccc2N1C(=O)/C=C/c1cccc(F)c1 (centres undefined),-4.9,98.0,13.8
CCOC(=O)c1cccc2ncccc12,-60.9,99.0,96.0*
O=C(Nc1ccccc1C(=O)O)c1ccccc1,·,·,55.5*
OCCNc1ccc(Cl)cc1,1.0,104.0,-4.9
COc1cccc(OCCSc2nc(-c3ccccc3)cc(=O)[nH]2)c1,-23.7,103.0,17.2
O=C(O)c1cc2ccccc2c(=O)[nH]1,-25.2,95.0,88.6
N#Cc1cc2cc3c(cc2nc1N1CCCN(C(=O)c2ccccc2)CC1)OCO3,-24.4,102.0,-12.2
NC(=O)Cc1nc2ccccc2[nH]1,·,101.0,-5.4
CCCSc1nc2cn(CC)nc2c(=O)n1Cc1ccccc1,-31.6,102.0,-17.7
COC(=O)CSCc1nc(N)nc(Nc2ccccc2C)n1,-1.8,105.0,2.3
CSC1=C(C#N)C(=O)NC(c2ccc(Cl)cc2)S1 (centres undefined),-1.1,88.0*,1.9
O=S(=O)(c1ccc(NC2CN3CCC2CC3)nc1)N1CCCC1 (centres undefined),0.6,103.0,16.5
O=c1[nH]c2cc3c(cc2[nH]1)OCCO3,36.8*,101.0,83.2
CC1=C(O)C(=O)C=C2C1=CC=C1[C@@]2(C)CC[C@@]2(C)[C@@H]3C[C@](C)(C(=O)O)CC[C@]3(C)CC[C@]12C,12.2,102.0,102.7*
SMILES,Mtb MenB inh,Polio RdRp inh,MbtI inh
CCS(=O)(=O)c1ccc2oc(Nc3cc(C)cc(C)c3)nc2c1,-12.8,103.0,13.8
N/C(=N/O)c1ccccc1,·,102.0,-0.8
Cc1ccc(-c2nc3cc(N=Cc4ccccc4O)ccc3o2)cc1,-10.7,100.0,-44.8
Cc1ccc(C)c(/C(O)=C2\C(=O)C(=O)N(CCN(C)C)C2c2cccc(Br)c2)c1 (centres undefined),-22.2,100.0,-2.4
CN1CCc2c(C#N)c(N)n(N)c(=S)c2C1,-5.6,52.0,87.1
Cc1ccc(-n2c(C)c3c(C)nnc(C)c3c2C)cc1C,0.4,100.0,-26.0
COc1ccc(NC(=O)c2c(NC(=O)c3ccncc3)sc3c2CCC(C(C)(C)C)C3)cc1 (centres undefined),·,102.0,·
Cc1cc(C)c2c(=O)n(-c3ccccc3)[nH]c2n1,-48.6,101.0,52.1*
C=CCC1Cc2ccccc2C(C)N1 (centres undefined),·,·,4.2
O=C(NCc1ccco1)C(Sc1ccccc1)c1ccccc1 (centres undefined),32.7*,102.0,-5.2
Nc1ccc(C(=O)O)c(O)c1,8.2,99.0,-49.7
CS(=O)(=O)c1ccc(Cl)c(NC(=O)CN2CCCSc3ccccc32)c1,-9.2,101.0,0.4
NS(=O)(=O)c1ccc(-n2cccc2C=C2C(=O)NC(=S)NC2=O)cc1,-5.7,100.0,97.0*
O=C(CSc1nnc(-c2cc3ccccc3[nH]2)n1-c1ccccc1)NC1CCS(=O)(=O)C1 (centres undefined),2.3,100.0,-0.4
Cc1nc2ccc(NC(=O)[C@@H]3CCCN3S(=O)(=O)c3ccc4c(c3)OCCO4)cc2s1,-34.3,105.0,-7.1
Cc1ccc2nc(NC(=O)CSc3cn(C)c4ccccc34)sc2c1,-5.8,99.0,15.9
O=C(O)c1ccc(C2Nc3ccccc3C3C=CCC32)cc1 (centres undefined),-17.8,59.0*,·
COc1ccc(C(F)(F)F)cc1N,1.6,·,6.2
COCCn1c(C)cc(O)c(C(c2ccccc2)N2CCN(c3ccc(F)cc3)CC2)c1=O (centres undefined),·,101.0,·
Oc1ccc(C(=S)N2CCCCCC2)cc1,-24.0,97.0,83.8*
N#CCSc1nc2ccc(Cl)cc2[nH]1,2.9,102.0,53.4*
CCOC(=O)c1sc(N=NC2=C(O)CCCC2=O)c(C(=O)OCC)c1C,-39.8,42.0*,13.7
CC1=NN(c2ccccc2)C(=O)/C1=C1/C(=O)N(c2ccccc2)N=C1C,-11.2,57.0*,9.4
COC(=O)c1ccc(/C=C/C(=O)OCC#N)cc1,3.2,88.0*,0.6
O=C(OCC(=O)N1CCc2ccccc2C1)c1ccccc1,-22.7,84.0*,3.4
SMILES,Mtb MenB inh,Polio RdRp inh,MbtI inh
CCOc1ccc(S(=O)(=O)N=C2C=CC(=O)C=C2)cc1,18.6,99.0,92.8*
CCc1ccc(Nc2ncnc3c2cnn3C)cc1,9.1,100.0,-91.2
O=C(CSc1nnc(-c2cc3ccccc3[nH]2)n1-c1ccccc1)N1CCNC1=O,3.5,58.0*,1.8
CN(CCO)c1ncnc2sccc12,-3.3,112.0,5.7
O=C(CC1CCCCC1)NCC1CCCO1 (centres undefined),30.7*,103.0,1.8
C=CCNC(=O)c1cc(-c2ccccc2)on1,33.8*,100.0,8.2
Cc1cc(N2CCNCC2)nc(C(C)C)n1,13.9,102.0,-3.5
O=c1cc(-c2ccccc2)nc(SCCO)[nH]1,-66.9,105.0,37.2
CSc1nc2c(sc(=S)n2-c2ccccc2C)c(=O)n1-c1ccccc1C,-3.4,97.0,61.8*
CNC(=O)CSc1nnc(-c2ccco2)n1CC1CCCO1 (centres undefined),42.6*,100.0,3.0
Cc1cccc(-c2nnc(C3CCNCC3)o2)c1,-34.5,102.0,77.8*
COc1ccc(CC(=O)N2CCc3ccccc32)cc1OC,-7.9,101.0,-4.8
CC(C)OC(=O)CN1C(=O)C(C)(C)Oc2ccc(C(=O)Nc3ccccc3)cc21,25.4*,103.0,-0.4
Nc1cc(-c2ccccc2)nn1CCO,-22.7,105.0,-4.3
CC(=O)Nc1ccccc1N,-16.0,111.0,·
CCn1c(SCC(=O)Nc2ccc(S(=O)(=O)N3CCCC3)cc2)nnc1-c1ccccc1,4.9,105.0,1.5
CC(C)Cn1cc(NC(=O)Nc2cccnc2)c2ccccc2c1=O,0.2,101.0,119.2
Cc1ccc(-c2cc3nc(C(F)(F)F)cc(C(F)(F)F)n3n2)cc1,-9.0,104.0,-9.7
NCC1Cc2ccccc2O1 (centres undefined),-25.6,101.0,-6.2
CN(C)C(=O)N1CCN(S(=O)(=O)c2ccccc2)CC1,37.1*,101.0,1.5

# Compound activity deposited in PubChem BioAssay by ICCB-Longwood Screening Facility, Harvard Medical School.
